Laboratory results: PubChem BioAssay (Tox21)
Records with an inconclusive call do not appear. Activity calls are given as the source filed them. Unless noted, calls follow the shape of the dose curve; as a rule, active = well fitted curve in the direction sought with a large enough effect in the repeat runs; inconclusive = weak or mixed curves; inactive = no such curve, though single readings can be large; an effect the other way counts as inactive or inconclusive.

Assays:
[1] = qHTS assay to identify small molecule agonists of the NFkB signaling pathway (AID 1159509; active = well fitted curve in the direction sought with a large enough effect in the signal ratio in the repeat runs, not every such curve was filed as active; the % refers to the signal ratio; also: series mostly up to about 61 µM)
Outline: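 NFkB-bla ME-180 cells with a beta-lactamase reporter under an NF-kB response element were plated overnight, treated with compounds in DMSO for 5 hr at 37 C, then loaded with FRET substrate for 1.5 hr at room temperature.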

[2] = qHTS assay to identify small molecule agonists of the NFkB signaling pathway - cell viability counter screen (AID 1159515; calls by dose curve; also: series mostly up to about 61 µM; nearly all actives have a fitted effect of over 55% in size)
Outline: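 Multiplexed viability readout: after the 5 hr compound exposure and 1.5 hr FRET substrate step, CellTiter-Glo reagent went into the same NFkB-bla ME-180 wells; ATP luminescence was measured after 30 min at room temperature.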

[3] = qHTS assay to identify small molecule agonists of the endoplasmic reticulum stress response signaling pathway (AID 1159516; active = well fitted activation curve with a large enough effect in the signal ratio in the repeat runs, not every such curve was filed as active; the % refers to the signal ratio)
Outline: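 Tox21 10K library screened in quantitative HTS format on ESRE-bla HeLa cells, a beta-lactamase reporter under ER stress response element control; 5 hr treatment, FRET read.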

[4] = qHTS assay to identify small molecule agonists of the endoplasmic reticulum stress response signaling pathway - cell viability counter screen (AID 1159517; calls by dose curve; also: series mostly up to about 61 µM; nearly all actives have a fitted effect of over 50% in size)
Outline: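 Luminescence readout: CellTiter-Glo, 30 min RT, same wells as the ESRE-bla reporter read. HeLa ESRE-bla, 1,500 cells/well, o/n 37 C; cpd 5 hr 37 C/5% CO2.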

[5] = qHTS assay to identify small molecule antagonists of the retinoid-related orphan receptor gamma (ROR-gamma) signaling pathway - cell viability counter screen (AID 1159520); also: nearly all actives have a fitted effect of over 50% in size
Outline: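 Tet-on ROR gamma CHO cells (1,000/well) were plated 4 hr, given compounds in DMSO for 2 hr at 37 C, then induced with 1 uM final doxycycline for 16 hr. Viability was read as ATP by CellTiter-Glo luminescence after 30 min.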

[6] = biological target: Nuclear receptor ROR-gamma (Homo sapiens) (UniProt P51449); test: qHTS assay to identify small molecule antagonists of the retinoid-related orphan receptor gamma (ROR-gamma) signaling pathway (AID 1159521;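 also: CHO cells with doxycycline inducible ROR-gamma driving an RORE luciferase reporter; top concentration of the series differs between compounds; nearly all actives have a fitted effect of over 50% in size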)
Outline: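 Cells were plated, rested 4 h at 37 C, exposed to compounds for 2 h, then given 1 uM final doxycycline hyclate to induce RORγ expression. After 16 h, ONE-Glo luminescence from the ROR response element reporter was measured.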

[7] = qHTS assay to identify small molecule agonists of the AP-1 signaling pathway - cell viability counter screen (AID 1159525; calls by dose curve; also: nearly all actives have a fitted effect of over 55% in size)
Outline: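 ME-180 AP-1-bla, 2500 cells/well, Opti-MEM + 0.5% dialyzed FBS; overnight 37 °C; cpd 15-pt titration, 5 h 37 °C; CellTiter-Glo 30 min RT; luminescence read; normalised to TOAB and DMSO controls.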

[8] = qHTS assay to identify small molecule agonists of the AP-1 signaling pathway (AID 1159526; calls by dose curve)
[9] = qHTS assay to identify small molecule agonists of the RXR signaling pathway - cell viability counter screen (AID 1159529);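 also: HEK 293T cells carrying an RXR-alpha UAS beta-lactamase reporter; series mostly up to about 77 µM; nearly all actives have a fitted effect of over 50% in size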
Outline: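 Steps: seed RXR-alpha-UAS-bla HEK 293T cells in assay medium containing 2% charcoal-stripped FBS; incubate 5 hr; add compounds in DMSO; incubate 16 hr at 37 C; after the bla read, add CellTiter-Glo and read luminescence at 30 min.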

[10] = qHTS assay to identify small molecule antagonists of the retinoid acid receptor (RAR) signaling pathway - cell viability counter screen (AID 1159551); also: nearly all actives have a fitted effect of over 35% in size
Outline: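 Cytotoxicity counter screen in C3RL4 cells: 6 h compound exposure with 1 uM retinol (final), viability from cellular ATP by luminescence.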

[11] = qHTS assay to identify small molecule agonists of the vitamin D receptor (VDR) signaling pathway - cell viability counter screen (AID 743224)
Outline: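 Viability is measured in the same wells as the VDR-bla reporter assay: after 16 h compound treatment and 2 h substrate loading, CellTiter-Glo is added and luminescence read 30 min later.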

[12] = qHTS assay to identify small molecule antagonists of the retinoic acid receptor (RAR) signaling pathway (AID 1159552; also: nearly all actives have a fitted effect of over 50% in size)
Outline: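 Retinol at 1 uM final stimulated RARE-luciferase expression in C3RL4 cells exposed to test compounds for 6 hr at 37 C. Reduced luminescence, read 30 min after detection reagent, indicated pathway antagonism.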

[13] = qHTS assay to identify small molecule agonists of the retinoic acid receptor (RAR) signaling pathway (AID 1159553); also: potency is read from the fitted curve at half-maximal effect
Outline: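 Agonist activity was scored in C3RL4 cells bearing a retinoic acid response element luciferase construct. Cells were treated with compounds for 6 hr at 37 C, and luciferase signal was measured as luminescence.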

[14] = qHTS assay to identify small molecule antagonists of the vitamin D receptor (VDR) signaling pathway - cell viability counter screen (AID 743225); also: nearly all actives have a fitted effect of over 50% in size
Outline: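 HEK293T VDR-bla; cpd + 1a,25-(OH)2D3 3 nM final, 16 h 37C/5% CO2; B/G FRET substrate 2 h RT; then CellTiter-Glo 30 min RT, luminescence.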

Measured: Potency

Cc1ccc(NC(=O)c2ccc(CN3CCN(C)CC3)cc2)cc1Nc1nccc(-c2cccnc2)n1
inactive: [1] | [2] | [3] | [4] | [5] | [6] | [7] | [8] | [9] | [10]

CC(CN=Cc1ccccc1O)N=Cc1ccccc1O (stereo unspecified)
inactive: [11] | [1] | [2] | [3] | [4] | [5] | [6] | [7] | [8] | [9] | [10] | [12] | [13]

NC(=O)c1cc[n+](CC2=C(C(=O)[O-])N3C(=O)[C@@H](NC(=O)Cc4cccs4)[C@H]3SC2)cc1
inactive: [1] | [2] | [3] | [4] | [5] | [6] | [7] | [8] | [9] | [10] | [12]

O=C(C1CCCCC1)N1CC(=O)N2CCCc3ccccc3C2C1 (stereo unspecified)
inactive: [11] | [1] | [2] | [3] | [4] | [5] | [6] | [7] | [8] | [9] | [10] | [12]

C/C=C1\[C@H]2C=C(C)C[C@]1(N)c1ccc(=O)[nH]c1C2
inactive: [11] | [14] | [1] | [2] | [3] | [4] | [5] | [6] | [7] | [8] | [9] | [10] | [12] | [13]

CCCC(=O)OCc1ccccc1
inactive: [14] | [1] | [2] | [3] | [4] | [5] | [6] | [7] | [8] | [9] | [10] | [12] | [13]

CC(=O)Oc1cccc2c1C(=O)c1c(OC(C)=O)cc(C(=O)O)cc1C2=O
inactive: [1] | [2] | [3] | [4] | [5] | [6] | [7] | [8] | [9] | [10] | [12] | [13]

C=CC(=O)NC(C)(C)C
inactive: [11] | [14] | [1] | [2] | [3] | [4] | [5] | [6] | [7] | [8] | [9] | [10] | [12]

CC(O)CN (stereo unspecified)
inactive: [11] | [14] | [1] | [2] | [3] | [4] | [5] | [6] | [7] | [8] | [9] | [10] | [12] | [13]

O=C(Nc1ccc2c(c1)Cc1ccccc1-2)C(F)(F)F
inactive: [14] | [1] | [2] | [3] | [4] | [5] | [6] | [7] | [8] | [9] | [10] | [12]
active: [13] 6.86 µM

CC(=O)CC/C=C(\C)CC/C=C(\C)CC/C=C(\C)CCC=C(C)C
inactive: [11] | [14] | [1] | [2] | [3] | [4] | [5] | [6] | [7] | [8] | [9] | [10] | [12] | [13]

C(/C=C/C=C/Nc1ccccc1)=Nc1ccccc1
inactive: [11] | [14] | [1] | [2] | [3] | [4] | [5] | [6] | [7] | [8] | [9] | [10] | [12] | [13]

CCCc1ccc(OC)cc1
inactive: [11] | [14] | [1] | [2] | [3] | [4] | [5] | [6] | [7] | [8] | [9] | [10] | [12]

O=C(O)c1ccncc1
inactive: [11] | [14] | [1] | [2] | [3] | [4] | [5] | [6] | [7] | [8] | [9] | [10] | [12] | [13]

O=C(N[C@@H](Cc1ccccc1)[C@@H](O)C(=O)N1C[C@@H](O)[C@@H](O)C1)c1cc2cc(Cl)ccc2[nH]1
inactive: [11] | [14] | [1] | [2] | [3] | [4] | [5] | [6] | [7] | [8] | [9] | [10] | [12] | [13]

CCC[Si](OC)(OC)OC
inactive: [11] | [1] | [2] | [3] | [4] | [5] | [6] | [7] | [8] | [9] | [10] | [12] | [13]

COC(=O)c1cc(Cl)ccc1[N+](=O)[O-]
inactive: [11] | [14] | [1] | [2] | [3] | [4] | [5] | [6] | [7] | [8] | [9] | [10] | [12] | [13]

CNc1ccccc1
inactive: [1] | [2] | [3] | [4] | [5] | [6] | [7] | [8] | [9] | [10]

CCCC(=O)OCCC(C)C
inactive: [11] | [1] | [2] | [3] | [4] | [5] | [6] | [7] | [8] | [9] | [10] | [12]

O=C1c2ccccc2C(=O)C1c1ccc2ccccc2n1
inactive: [11] | [14] | [1] | [2] | [3] | [4] | [5] | [6] | [7] | [8] | [9] | [10] | [12]
